# According to PubChem BioAssay (EPA / NIEHS):
# Inconclusive results are not listed. The source made the active and inactive calls. The calls were made as follows, unless noted: active = hit-call score of the fitted dose curve at least 0.9, where 1 is the maximum; inconclusive = response in the unintended direction; inactive = score below 0.9.
# Columns and labels:
# [1] = target: human CYP19A1, CYP19A1 (gene 1588) (UniProt P11511); experiment: NVS_ADME_hCYP19A1: NovaScreen (NVS) CYP450-related Enzyme Activity (ADME) Assay for human CYP19A1 (AID 2283098);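 as to AC50: potency for inhibitors seen as loss of fluorescent enzyme signal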
# Chain of human CYP19A1, CYP19A1 (gene 1588) (P11511 whole entry, looked up): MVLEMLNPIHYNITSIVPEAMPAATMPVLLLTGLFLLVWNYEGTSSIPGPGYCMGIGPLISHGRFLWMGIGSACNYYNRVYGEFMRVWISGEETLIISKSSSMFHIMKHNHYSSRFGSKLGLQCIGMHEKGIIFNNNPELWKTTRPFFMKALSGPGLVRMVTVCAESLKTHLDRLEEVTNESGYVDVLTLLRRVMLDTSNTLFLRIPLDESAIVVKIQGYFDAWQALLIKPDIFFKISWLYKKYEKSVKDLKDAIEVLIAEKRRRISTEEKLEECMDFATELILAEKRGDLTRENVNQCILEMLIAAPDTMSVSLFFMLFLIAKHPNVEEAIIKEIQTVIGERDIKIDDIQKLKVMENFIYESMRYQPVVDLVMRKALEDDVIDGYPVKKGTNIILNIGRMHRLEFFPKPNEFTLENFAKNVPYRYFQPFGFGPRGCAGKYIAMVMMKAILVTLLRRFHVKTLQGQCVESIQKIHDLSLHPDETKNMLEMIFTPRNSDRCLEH
# Procedure, shortened: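 Biochem, cell-free; recombinant enzyme + specific substrate; fluorescence intensity at 0.5 h post-dose; 10 uM duplicate primary, conc. series for actives; acetonitrile = negative control/baseline; positive and negative controls on every plate.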
# [2] = target: human Matrix Metalloproteinase-9 (MMP9), MMP9 (gene 4318) (UniProt P14780); experiment: NVS_ENZ_hMMP9: NovaScreen (NVS) Enzymatic Assay for human Matrix Metalloproteinase-9 (MMP9) (AID 2283190);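 also: cell-free recombinant MMP9 protease activity read by fluorescent substrate signal; active means inhibition seen as loss of fluorescence signal versus DMSO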
# Chain of human Matrix Metalloproteinase-9 (MMP9), MMP9 (gene 4318) (P14780 whole entry, looked up): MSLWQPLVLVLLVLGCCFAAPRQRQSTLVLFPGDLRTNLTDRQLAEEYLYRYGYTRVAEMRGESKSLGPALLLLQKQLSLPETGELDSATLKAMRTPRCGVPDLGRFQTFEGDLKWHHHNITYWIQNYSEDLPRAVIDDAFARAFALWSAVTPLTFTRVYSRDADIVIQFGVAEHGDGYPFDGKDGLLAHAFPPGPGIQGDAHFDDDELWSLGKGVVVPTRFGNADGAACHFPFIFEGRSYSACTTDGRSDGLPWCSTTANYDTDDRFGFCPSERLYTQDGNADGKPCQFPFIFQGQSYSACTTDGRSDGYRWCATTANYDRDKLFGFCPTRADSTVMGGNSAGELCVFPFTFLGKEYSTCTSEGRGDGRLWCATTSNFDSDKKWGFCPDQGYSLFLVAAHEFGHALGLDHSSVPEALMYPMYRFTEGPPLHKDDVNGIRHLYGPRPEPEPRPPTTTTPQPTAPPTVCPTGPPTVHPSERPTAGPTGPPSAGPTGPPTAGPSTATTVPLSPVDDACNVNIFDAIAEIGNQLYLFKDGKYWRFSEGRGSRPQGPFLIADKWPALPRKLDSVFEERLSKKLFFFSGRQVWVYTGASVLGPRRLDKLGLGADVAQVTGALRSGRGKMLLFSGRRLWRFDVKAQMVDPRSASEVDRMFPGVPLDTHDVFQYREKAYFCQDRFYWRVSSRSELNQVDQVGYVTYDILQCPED
# Procedure, shortened: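 Extracted enzyme, fluorescent substrate, 1 h post-dose read. Single conc 25 uM in duplicate, then concentration series for actives. Activity = signal loss relative to DMSO negative control.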
# [3] = target: human Ephrin type-A Receptor 1 (EphA1), EPHA1 (gene 2041) (UniProt P21709); experiment: NVS_ENZ_hEphA1: NovaScreen (NVS) Enzymatic Assay for human Ephrin type-A Receptor 1 (EphA1) (AID 2283158);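 also: activity is signal loss versus DMSO meaning EphA1 kinase inhibition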
# Chain of human Ephrin type-A Receptor 1 (EphA1), EPHA1 (gene 2041) (P21709 whole entry, looked up): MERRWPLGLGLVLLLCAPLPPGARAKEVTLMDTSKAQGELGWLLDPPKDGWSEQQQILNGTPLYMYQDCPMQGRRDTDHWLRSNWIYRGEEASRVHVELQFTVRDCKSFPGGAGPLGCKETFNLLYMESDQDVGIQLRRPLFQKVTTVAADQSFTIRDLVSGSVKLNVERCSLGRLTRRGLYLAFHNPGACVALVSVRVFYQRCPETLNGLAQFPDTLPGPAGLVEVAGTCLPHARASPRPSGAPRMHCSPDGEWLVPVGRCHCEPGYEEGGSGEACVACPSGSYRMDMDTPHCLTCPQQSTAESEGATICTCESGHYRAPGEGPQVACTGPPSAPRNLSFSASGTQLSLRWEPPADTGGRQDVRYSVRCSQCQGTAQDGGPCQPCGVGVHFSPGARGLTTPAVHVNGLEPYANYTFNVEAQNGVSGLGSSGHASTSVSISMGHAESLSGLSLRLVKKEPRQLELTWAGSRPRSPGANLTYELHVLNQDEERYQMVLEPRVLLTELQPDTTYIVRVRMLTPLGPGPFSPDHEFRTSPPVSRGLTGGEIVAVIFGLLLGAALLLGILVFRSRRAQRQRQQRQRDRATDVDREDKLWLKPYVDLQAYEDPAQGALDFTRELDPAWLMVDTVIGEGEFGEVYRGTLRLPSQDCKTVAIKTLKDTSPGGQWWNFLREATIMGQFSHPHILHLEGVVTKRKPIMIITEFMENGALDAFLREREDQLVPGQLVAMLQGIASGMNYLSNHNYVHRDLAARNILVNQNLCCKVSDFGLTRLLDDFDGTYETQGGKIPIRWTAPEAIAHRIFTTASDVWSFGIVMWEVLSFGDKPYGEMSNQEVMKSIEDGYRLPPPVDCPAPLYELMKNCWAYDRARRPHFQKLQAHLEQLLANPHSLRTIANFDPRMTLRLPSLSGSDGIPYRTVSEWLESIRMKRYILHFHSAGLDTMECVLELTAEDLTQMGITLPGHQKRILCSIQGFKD
# Procedure, shortened: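 Here the EphA1 protein is recombinant and the substrate fluorescent, with electrophoretic separation before fluorescence detection at 1 hour. Signal loss against DMSO defines activity; plate controls included; follow-up concentration series reach 50 uM.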
# [4] = target: human Beta-secretase (BACE), BACE1 (gene 23621) (UniProt P56817); experiment: NVS_ENZ_hBACE: NovaScreen (NVS) Enzymatic Assay for human Beta-secretase (BACE) (AID 2283140);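 also: hits are inhibitors that reduce fluorescent substrate signal versus DMSO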
# Procedure, shortened: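 Compounds were first tested in duplicate at 25 uM, then actives in concentration series, against recombinant BACE1 from SF9 cells. Enzyme activity was measured by fluorescence intensity 1 hour after dosing, with DMSO as negative control.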
# [5] = target: human Phosphoinositide 3-kinase alpha (PI3Ka), PIK3CA (gene 5290) (UniProt P42336); experiment: NVS_ENZ_hPI3Ka: NovaScreen (NVS) Enzymatic Assay for human Phosphoinositide 3-kinase alpha (PI3Ka) (AID 2283196)
# Chain of human Phosphoinositide 3-kinase alpha (PI3Ka), PIK3CA (gene 5290) (P42336 whole entry, looked up): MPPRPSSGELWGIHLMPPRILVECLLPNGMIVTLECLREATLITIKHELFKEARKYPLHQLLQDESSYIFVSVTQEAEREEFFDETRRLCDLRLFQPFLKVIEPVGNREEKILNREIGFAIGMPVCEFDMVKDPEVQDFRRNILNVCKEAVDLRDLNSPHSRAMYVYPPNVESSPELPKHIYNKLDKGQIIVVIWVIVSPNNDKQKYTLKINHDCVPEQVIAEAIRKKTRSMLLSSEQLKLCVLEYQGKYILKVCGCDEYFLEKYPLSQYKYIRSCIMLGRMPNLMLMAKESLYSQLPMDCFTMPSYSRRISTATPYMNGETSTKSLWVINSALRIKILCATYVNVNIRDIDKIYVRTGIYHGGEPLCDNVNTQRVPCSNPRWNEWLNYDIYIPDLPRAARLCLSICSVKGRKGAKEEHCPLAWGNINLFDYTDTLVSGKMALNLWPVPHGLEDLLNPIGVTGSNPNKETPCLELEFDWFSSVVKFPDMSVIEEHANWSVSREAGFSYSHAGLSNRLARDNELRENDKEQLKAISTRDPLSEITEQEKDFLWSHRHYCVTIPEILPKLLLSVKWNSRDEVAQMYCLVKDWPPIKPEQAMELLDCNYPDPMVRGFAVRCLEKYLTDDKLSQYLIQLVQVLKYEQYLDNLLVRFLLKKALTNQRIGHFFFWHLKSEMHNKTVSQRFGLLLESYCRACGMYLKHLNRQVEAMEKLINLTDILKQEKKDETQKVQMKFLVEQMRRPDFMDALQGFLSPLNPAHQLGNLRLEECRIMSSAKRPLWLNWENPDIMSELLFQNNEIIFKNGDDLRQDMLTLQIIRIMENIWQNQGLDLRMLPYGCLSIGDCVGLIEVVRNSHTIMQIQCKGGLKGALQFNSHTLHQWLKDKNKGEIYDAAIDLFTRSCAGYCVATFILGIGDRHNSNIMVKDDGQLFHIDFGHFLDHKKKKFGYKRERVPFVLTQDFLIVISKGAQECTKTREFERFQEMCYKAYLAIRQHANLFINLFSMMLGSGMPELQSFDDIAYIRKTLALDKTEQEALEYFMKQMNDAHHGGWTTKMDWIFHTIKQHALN
# Procedure, shortened: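 Fluorescence/mobility-shift readout of substrate conversion by recombinant enzyme, 1 h post-dosing. Primary screen in duplicate at 25 uM; actives (e.g. ≥30% inhibition) retested in singleton concentration-response, top concentration 50 uM.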
# [6] = read-out: E-selectin (Homo sapiens) (UniProt P16581); experiment: BSK_SAg_Eselectin: BioMAP Diversity Plus: SAg Assay for Eselectin Biomarker Activity (AID 2283091; active = hit-call score of the fitted dose curve at least 0.9, where 1 is the maximum; inactive = score below 0.9); details: primary human HUVEC with PBMC; actives raise or lower the signal
# Procedure, shortened: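 Endpoint values derive from bidirectional fitting relative to DMSO, using ELISA-measured E-selectin in a human vascular co-culture (umbilical vein endothelium plus PBMC) sampled 24 h after dosing.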
# [7] = read-out: Monokine induced gamma interferon (MIG), CXCL9 (gene 4283); experiment: BSK_SAg_MIG: BioMAP Diversity Plus: SAg Assay for Monokine induced gamma interferon (MIG) Biomarker Activity (AID 2283092; active = hit-call score of the fitted dose curve at least 0.9, where 1 is the maximum; inactive = score below 0.9); details: primary human HUVEC with PBMC; actives raise or lower the signal
# Procedure, shortened: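 Endothelial cells and PBMC were co-cultured, exposed to test chemicals, and sampled 24 h later. MIG was measured by ELISA, and responses were fitted in both directions relative to DMSO.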
# [8] = BSK_SAg_PBMCCytotoxicity: PBMC Cytotoxicity Assessment in the BioMAP Diversity Plus: SAg Assay (AID 2283093; active = hit-call score of the fitted dose curve at least 0.9, where 1 is the maximum; inactive = score below 0.9;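 also: PBMC viability measured as Alamar Blue reduction fluorescence at 546/580 nm; fitted both ways against DMSO so a hit may be loss or gain of signal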;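 as to AC50: PBMC superantigen activated with SEB plus TSST-1 one hour after compound addition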); details: primary human HUVEC with PBMC
# Procedure, shortened: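 Compound added to 75,000 PBMC/well for 1 h; SEB and TSST-1 then added at 20 ng/mL final each; 90 h incubation; Alamar Blue 6 h; read 546/580 nm ex/em. Activity fitted bidirectionally relative to DMSO baseline.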
# [9] = BSK_SAg_SRB: Viability Assessment in the BioMAP Diversity Plus: SAg Assay (AID 2283096; active = hit-call score of the fitted dose curve at least 0.9, where 1 is the maximum; inactive = score below 0.9;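 also: cells read one day after compound addition; hits may be either gain or loss of signal compared with DMSO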); details: primary human HUVEC with PBMC
# Procedure, shortened: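 Total protein by sulforhodamine B staining, 24 h after dosing, in HUVEC–PBMC co-culture; DMSO-referenced bidirectional fitting.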
# [10] = target: human CYP2C9, CYP2C9 (gene 1559) (UniProt P11712); experiment: NVS_ADME_hCYP2C9: NovaScreen (NVS) CYP450-related Enzyme Activity (ADME) Assay for human CYP2C9 (AID 2283108)
# Procedure, shortened: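 Fluorescence readout of CYP2C9 activity (SF9-expressed human enzyme) at 0.75 h. The primary screen used 10 uM in duplicate, with concentration-response follow-up for actives; acetonitrile was the negative control.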
# [11] = target: Cytochrome P450 2C19 (Homo sapiens) (UniProt P33261); experiment: NVS_ADME_hCYP2C19: NovaScreen (NVS) CYP450-related Enzyme Activity (ADME) Assay for human CYP2C19 (AID 2283113);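 also: potency for inhibition seen as loss of fluorescent signal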
# Procedure, shortened: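 Biochemical CYP2C19 inhibition screen: insect-cell recombinant protein plus fluorescent substrate, 1 h, fluorescence intensity. Acetonitrile defined baseline activity. Single 10 uM concentration in duplicate, with concentration-response follow-up for actives.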
# [12] = target: human Phosphodiesterase 10 (PDE10), PDE10A (gene 10846) (UniProt Q9Y233); experiment: NVS_ENZ_hPDE10: NovaScreen (NVS) Enzymatic Assay for human Phosphodiesterase 10 (PDE10) (AID 2283195)
# Chain of human Phosphodiesterase 10 (PDE10), PDE10A (gene 10846) (Q9Y233 whole entry, looked up): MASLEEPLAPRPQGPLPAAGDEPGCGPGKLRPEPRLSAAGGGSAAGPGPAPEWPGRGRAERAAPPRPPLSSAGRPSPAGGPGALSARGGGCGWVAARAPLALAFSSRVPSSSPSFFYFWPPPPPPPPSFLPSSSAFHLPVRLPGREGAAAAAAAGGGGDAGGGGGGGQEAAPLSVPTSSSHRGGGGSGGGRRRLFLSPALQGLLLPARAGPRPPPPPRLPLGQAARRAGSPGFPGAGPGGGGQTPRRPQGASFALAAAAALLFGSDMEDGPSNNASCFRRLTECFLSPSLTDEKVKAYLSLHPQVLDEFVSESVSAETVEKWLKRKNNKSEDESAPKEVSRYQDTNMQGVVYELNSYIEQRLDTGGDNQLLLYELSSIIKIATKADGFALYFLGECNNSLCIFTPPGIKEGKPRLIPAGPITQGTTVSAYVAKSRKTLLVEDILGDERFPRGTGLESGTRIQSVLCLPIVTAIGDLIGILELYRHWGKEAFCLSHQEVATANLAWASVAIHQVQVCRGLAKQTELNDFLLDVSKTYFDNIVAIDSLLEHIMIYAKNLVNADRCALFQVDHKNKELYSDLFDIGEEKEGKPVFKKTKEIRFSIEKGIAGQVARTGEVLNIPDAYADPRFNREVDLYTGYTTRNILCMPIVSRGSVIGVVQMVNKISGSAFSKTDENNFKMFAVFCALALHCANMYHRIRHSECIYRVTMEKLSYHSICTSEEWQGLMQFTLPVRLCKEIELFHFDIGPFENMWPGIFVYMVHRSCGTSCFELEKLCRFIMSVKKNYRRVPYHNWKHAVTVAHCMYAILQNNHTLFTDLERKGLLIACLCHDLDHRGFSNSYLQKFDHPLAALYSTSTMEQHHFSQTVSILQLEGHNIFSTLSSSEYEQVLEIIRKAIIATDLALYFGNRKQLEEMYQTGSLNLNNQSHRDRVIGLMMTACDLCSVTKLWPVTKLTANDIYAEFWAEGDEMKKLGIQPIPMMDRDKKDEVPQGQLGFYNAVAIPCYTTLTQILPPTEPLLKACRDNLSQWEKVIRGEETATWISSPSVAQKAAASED
# Procedure, shortened: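 PDE10A, cell-free; 1 h incubation; fluorescence intensity + electrophoretic mobility shift separating substrate/product; DMSO = baseline; 25 uM duplicate primary, CRC up to 50 uM.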
# [13] = target: human CYP2D6, CYP2D6 (gene 1565) (UniProt P10635); experiment: NVS_ADME_hCYP2D6: NovaScreen (NVS) CYP450-related Enzyme Activity (ADME) Assay for human CYP2D6 (AID 2283107)
# Procedure, shortened: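 Biochemical fluorescence assay, insect-cell-derived enzyme. Read at 1 h; inhibition taken from loss of signal against acetonitrile. Screened at 10 uM in duplicate, with concentration series for actives.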
# [14] = target: human Caspase 5 (CASP5), CASP5 (gene 838) (UniProt P51878); experiment: NVS_ENZ_hCASP5: NovaScreen (NVS) Enzymatic Assay for human Caspase 5 (CASP5) (AID 2283137)
# Procedure, shortened: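 E. coli-derived enzyme, cell-free, 2 h incubation, fluorescence intensity. 25 uM duplicate single-point; hits → concentration series to 50 uM. DMSO baseline, positive/negative controls on every plate.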
# [15] = target: Cytochrome P450 3A4 (Homo sapiens) (UniProt P08684); experiment: NVS_ADME_hCYP3A4: NovaScreen (NVS) CYP450-related Enzyme Activity (ADME) Assay for human CYP3A4 (AID 2283110)
# Procedure, shortened: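 Compounds were first screened in duplicate at 10 uM against recombinant CYP3A4 produced in insect cells, then actives were run in concentration series. Enzyme activity was measured by fluorescence after 0.33 hour, with acetonitrile as baseline.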
# [16] = target: human Dual Specificity Protein Phosphatase 3 (DUSP3), DUSP3 (gene 1845) (UniProt P51452); experiment: NVS_ENZ_hDUSP3: NovaScreen (NVS) Enzymatic Assay for human Dual Specificity Protein Phosphatase 3 (DUSP3) (AID 2283152);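 also: phosphatase activity of recombinant human DUSP3 on a fluorogenic substrate without cells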
# Procedure, shortened: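 Cell-free assay with recombinant human DUSP3 and fluorogenic substrate, read by fluorescence intensity. Primary screen ran duplicate at 25 uM; actives followed up in concentration series; loss of signal versus DMSO scored.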
# [17] = target: human Esterase Plasma (ES), BCHE (gene 590) (UniProt P06276); experiment: NVS_ENZ_hES: NovaScreen (NVS) Enzymatic Assay for human Esterase Plasma (ES) (AID 2283157)
# Procedure, shortened: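 Chemicals were added to plasma-extracted human enzyme in a cell-free format, and activity was read colorimetrically after 0.25 hour. Activity loss was referenced to DMSO; concentration-response top dose was 50 uM.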
# Chain of E-selectin (Homo sapiens) (P16581 whole entry, looked up): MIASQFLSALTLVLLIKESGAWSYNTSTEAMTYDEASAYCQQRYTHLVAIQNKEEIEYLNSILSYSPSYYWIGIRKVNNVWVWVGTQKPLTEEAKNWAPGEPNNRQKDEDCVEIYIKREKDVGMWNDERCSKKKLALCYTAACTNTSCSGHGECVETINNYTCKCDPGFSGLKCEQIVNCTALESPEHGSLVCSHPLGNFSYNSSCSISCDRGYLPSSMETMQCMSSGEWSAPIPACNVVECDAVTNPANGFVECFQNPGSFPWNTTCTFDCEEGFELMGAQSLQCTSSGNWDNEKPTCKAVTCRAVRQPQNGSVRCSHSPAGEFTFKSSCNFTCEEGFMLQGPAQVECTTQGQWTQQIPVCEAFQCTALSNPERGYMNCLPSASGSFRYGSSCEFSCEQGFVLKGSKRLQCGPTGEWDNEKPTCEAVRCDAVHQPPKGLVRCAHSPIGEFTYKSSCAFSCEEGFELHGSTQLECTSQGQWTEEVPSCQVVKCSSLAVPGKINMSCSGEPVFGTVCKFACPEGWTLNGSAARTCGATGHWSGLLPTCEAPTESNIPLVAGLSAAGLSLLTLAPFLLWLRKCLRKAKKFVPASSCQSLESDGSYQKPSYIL
compound,measurement,setting,value
CN(C)CCCN,outcome,[1],inactive
CCCCCCCCC,AC50,[2],25 µM (active)
CC(C)[C@@H]1CC[C@@H](C)CC1=O,outcome,[3],inactive
Cc1ccc(C(C)C)cc1O,AC50,[1],3.83 µM (active)
CC(=O)OCCOC(C)=O,AC50,[2],14.9 µM (active)
CCCCCCCCCCCCCOS(=O)(=O)O,outcome,[1],inactive
N#Cc1ccccc1,outcome,[4],inactive
same,outcome,[5],inactive
O=P(c1ccccc1)(c1ccccc1)c1ccccc1,outcome,[6],inactive
same,outcome,[7],inactive
same,outcome,[8],inactive
same,outcome,[9],inactive
same,AC50,[10],3.19 µM (active)
same,AC50,[11],12.1 nM (active)
OC1C(O)C(O)C(O)C(O)C1O (centres undefined),outcome,[3],inactive
same,outcome,[12],inactive
Nc1ccc(F)c([N+](=O)[O-])c1,outcome,[13],inactive
same,outcome,[10],inactive
same,AC50,[11],66.2 nM (active)
CC1(C)[C@H](C(=O)OCc2cccc(Oc3ccccc3)c2)[C@@H]1C=C(Cl)Cl,outcome,[12],inactive
CC1CCC(C(C)CS)CC1S (centres undefined),AC50,[6],30.8 µM (active)
same,AC50,[7],34.6 µM (active)
same,outcome,[8],inactive
same,AC50,[9],30.7 µM (active)
same,AC50,[2],0.997 µM (active)
Nc1cc(N)cc(C(=O)O)c1,AC50,[14],19.9 µM (active)
O=C1OC2(c3cc(Br)c(O)c(Br)c3Oc3c2cc(Br)c(O)c3Br)c2c(Cl)c(Cl)c(Cl)c(Cl)c21,AC50,[6],6.53 µM (active)
same,AC50,[7],23.1 µM (active)
same,AC50,[8],23.5 µM (active)
same,AC50,[9],18.2 µM (active)
same,outcome,[15],inactive
same,AC50,[11],196 nM (active)
same,AC50,[14],0.552 µM (active)
same,AC50,[16],6.67 µM (active)
same,outcome,[17],inactive
same,AC50,[5],1.86 µM (active)
COC(=O)OC,outcome,[3],inactive
same,outcome,[12],inactive
same,outcome,[5],inactive
